# Data as given in PubChem BioAssay (Tox21).
# Values without a mark were called inactive. The call rests on the fitted dose curve; in most records, active means well fitted activation curve with a large enough effect in the repeat runs; inconclusive means weak or mixed curves; inactive means flat fitted curve, though single readings scatter.
# Test: A CellTox Green Cytotoxicity Assay to monitor cytotoxicity in HEK293 cells - 0 hour (AID 1224869); further: nearly all actives have a fitted effect of over 50% in size
# Settings: CellTox Green fluorescence; series mostly up to 76.8 µM; cytotoxicity: at the top concentration
# Description: National Center for Advancing Translational Sciences [NCATS]
# NIH Chemical Genomics Center [NCGC]
# U.S. Environmental Protection Agency [EPA]
# National Institutes of Environmental Health Sciences [NIEHS]
# National Toxicology Program [NTP]
# Cell-based models are critical for drug discovery. Determining the natural cytotoxic effects resulting from test compounds is an essential research activity. A CellTox Green Cytotoxicity Assay to monitor cytotoxicity in real time of continues cell culture during 40 hours of the compound treatment was used to screen Tox21 10K library compounds in Hek293 cells. CellTox Green Cytotoxicity Assay is a nonlytic, homogeneous, biofluorescent method to measure cytotoxicity in cell culture after experimental manipulation. The assay system uses a proprietary asymmetric cyanine dye that is excluded from viable cells but preferentially stains the dead cell's DNA. […] Viable cells produce no appreciable increases in fluorescence. Therefore, the fluorescence signal produced by the binding interaction with dead cell DNA is proportional to cytotoxicity.
# The mixture of Hek293 cell suspension and reagents were dispensed at 600cells/6 ul/well in 1536-well tissue culture treated black solid bottom plates using a Multidrop dispenser. After the assay plates were incubated at a 37 C/5% CO2 incubator for 5 hours, 23 nL of compounds dissolved in DMSO, positive and negative controls was transferred to the assay plate by a pintool work station. The plates were incubated at 37 C for 40 hours. The fluorescence intensity were measured at 0h, 8h, 16h, 24h, 32h and 40h time points using ViewLux plate reader during compound treatment.
# On the % scale 0 is the no-effect control and ±100 the full control effect.
row,Compound,cytotoxicity
1,N#Cc1ccccc1C#N,-5.52%
2,Cc1ccc(O)c(C(=O)c2ccccc2)c1,-4.88%
3,Cc1ccc2cccnc2c1,2.04%
4,CCOC(=O)COc1ccc2c(C)c(CCN(CC)CC)c(=O)oc2c1Cl,2.79% [at 35.3 µM]
5,COc1ccc2cc(CCC(C)=O)ccc2c1,-0.56% [at 35.3 µM]
6,CNCCc1ccccn1,-2.04% [at 35.3 µM]
7,CN(C)CCc1c[nH]c2ccc(C[C@H]3COC(=O)N3)cc12,-5.84% [at 35.3 µM]
8,CCCCN=C(N)N=C(N)N,-10.2% [at 35.3 µM]
9,CCCCCC(=O)CC,-6.96%
10,NC(=O)CC[C@@H](N)C(=O)O,3.9% [at 35.3 µM]
11,O=C1CCCc2c(O)cccc21,-2.69% [at 35.3 µM]
12,CCCCC(CC)CCC(CC(C)C)OS(=O)(=O)O (stereo not given),0.482%
13,O=C(O)COc1ccc2ccccc2c1,-7.87%
14,COc1cc(NS(=O)(=O)c2ccc(N)cc2)ncn1,-0.549% [at 35.3 µM]
15,C=CC(C)(CCC=C(C)C)OC(=O)C(C)C (stereo not given),-6.89%
16,CC(C)(O)c1ccc(C(C)(C)O)cc1,4.67%
17,CCC(C)c1nccnc1OC (stereo not given),-2.08%
18,CC1(C)CC(N)CC(C)(C)N1,-0.187%
19,CCOC(=O)CC,-4.16%
20,C[C@@H]1CCC[C@H](C)N1CCCC(O)(c1ccccc1)c1ccccn1 (stereo not given in full),-4.36% [at 35.3 µM]

row,Compound,cytotoxicity
1,Cc1ccc(S(=O)(=O)NC(=O)NN2CC3CCCC3C2)cc1 (stereo not given),-0.42% [at 35.3 µM]
2,CCCCCCCC(=O)N(C)C,0.766%
3,BrCCOc1ccccc1,-2.33%
4,COc1cc(C(=O)NC2CCCNC2)cc(OC)c1OC (stereo not given),3.01% [at 35.3 µM]
5,CCCCCCCCCCCCCCBr,-7.49%
6,CCCCN1C(=O)c2ccccc2C1=O,-8.04%
7,CC(=O)O[C@@H]1CC2C3CCc4cc(OC(=O)c5ccccc5)ccc4C3CCC2(C)[C@H]1OC(C)=O (stereo not given in full),7.39% [at 35.3 µM]
8,CCN(CC)CC,-8.34%
9,CN(C)CCCN(C)C,0.262% [at 6.97 µM]
10,COc1cc2nc(N3CCN(C(=O)C4CCCO4)CC3)nc(N)c2cc1OC (stereo not given),-0.0346% [at 35.3 µM]
11,CCCCCCCCOCCC#N,1.38%
12,C/C=C(\C)C(=O)OC/C=C(\C)CCC=C(C)C,0.633%
13,CCCCCCCCS(=O)(=O)O,1.07%
14,C=CCCCCCCCCOC(C)=O,-0.142%
15,C/C(=N\O)c1ccc(OCC(=O)N2CCCCC2)cc1,-2.62% [at 35.3 µM]
16,COC(=O)/C=C(\C)CCC=C(C)C,0.943%
17,CC(C)C(C)C,1.44%
18,C/C=C/C(=O)CCCC,-3.33%
19,C=CCn1cc[n+](C)c1,0.27%
20,CCN1CCN(C(=O)N[C@@H](C(=O)N[C@@H]2C(=O)N3[C@@H]2SC(C)(C)[C@H]3C(=O)O)c2ccccc2)C(=O)C1=O,-0.876% [at 35.3 µM]
